Compounds without any hit were thinned out: in the full panel of roughly 79,000, 15% have a hit. Calls of active or inactive are those of the source. No stated cut-off is given here; in the data, active means growth inhibition above about 70%; inactive means the rest.
Assays:
[1] = NCI Yeast Anticancer Drug Screen. Data for the wt1 strain (AID 149);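 further: 0% = growth of vehicle-treated wt1 cultures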; details: S. cerevisiae wt1 strain (SPY 50644) growth inhibition, stronger effect = higher value
In short: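 Readout: yeast growth inhibition, normalised to vehicle controls, in the wt1 strain exposed to test compounds.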

[2] = NCI Yeast Anticancer Drug Screen. Data for the rad50EPP+ strain (AID 151);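 further: 0% = growth of vehicle-treated control cultures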; details: S. cerevisiae rad50 mutant strain, stronger effect = higher value
In short: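 Compounds were applied to the rad50EPP+ yeast strain, which bears a defined DNA repair alteration, and growth inhibition was determined relative to vehicle-treated cultures.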

[3] = NCI Yeast Anticancer Drug Screen. Data for the mgt1 strain (AID 153); details: S. cerevisiae mgt1 mutant growth inhibition, stronger effect = higher value
In short: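 Strain: mgt1 yeast, one of a set carrying defined DNA damage repair or cell cycle control alterations. Compound-treated growth compared with vehicle.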

[4] = NCI Yeast Anticancer Drug Screen. Data for the rad50 strain (AID 155);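 further: 0% = growth of vehicle-only cultures of the same strain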; details: S. cerevisiae rad50 strain growth inhibition, stronger effect = higher value
In short: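 Compounds were tested on a yeast strain with an engineered DNA damage repair alteration; the reported value is growth inhibition normalised to vehicle treatment.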

[5] = NCI Yeast Anticancer Drug Screen. Data for the mec2-1 strain (AID 157); details: S. cerevisiae mec2-1 strain, stronger effect = higher value
In short: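 Strain: mec2-1 (DNA repair/cell cycle alteration). Compound exposure, then growth measured; inhibition expressed relative to vehicle.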

[6] = NCI Yeast Anticancer Drug Screen. Data for the rad14 strain (AID 159);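 further: 0% = growth of vehicle-treated control cultures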; details: S. cerevisiae rad14 strain growth inhibition, stronger effect = higher value
In short: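 Compound-treated yeast with a defined DNA-repair lesion; growth inhibition normalised to vehicle-treated cultures.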

[7] = NCI Yeast Anticancer Drug Screen. Data for the sgs1 mgt1 strain (AID 161);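 further: 0% = growth of cultures given vehicle only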; details: S. cerevisiae sgs1 mgt1 strain, stronger effect = higher value
In short: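 Read-out: growth inhibition vs vehicle controls. Cells: mutant yeast strain deficient in DNA damage repair.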

[8] = NCI Yeast Anticancer Drug Screen. Data for the CLN2oe strain (AID 163);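 further: 0% = growth of vehicle-only control cultures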; details: S. cerevisiae CLN2oe strain, stronger effect = higher value
In short: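 Growth of a genetically modified yeast strain is measured after compound exposure and compared with cultures given vehicle alone.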

[9] = NCI Yeast Anticancer Drug Screen. Data for the cln2 rad14 strain (AID 165);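 further: 0% = growth equal to vehicle treated cultures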; details: S. cerevisiae cln2 rad14 strain, stronger effect = higher value
In short: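 Compounds are applied to the cln2 rad14 yeast strain, and growth is then compared with that of vehicle-treated cultures to give inhibition.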

[10] = NCI Yeast Anticancer Drug Screen. Data for the bub3 strain (AID 167); details: S. cerevisiae bub3 mutant strain, stronger effect = higher value
In short: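 Growth of a checkpoint-deficient yeast mutant is measured after compound exposure. Values represent inhibition relative to vehicle.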

[11] = NCI Yeast Anticancer Drug Screen. Data for the wt2 strain (AID 169);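 further: 0% = growth of vehicle-treated yeast cultures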; details: S. cerevisiae wt2 strain growth inhibition, stronger effect = higher value
In short: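 This strain belongs to a panel of yeast strains with defined genetic alterations in DNA damage repair or cell cycle control. Compounds are applied, and growth inhibition is measured against vehicle-treated cultures.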

[12] = NCI Yeast Anticancer Drug Screen. Data for the mlh1 strain (AID 171);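 further: 0% = growth of vehicle-treated control cultures of the same strain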; details: S. cerevisiae mlh1 strain growth inhibition, stronger effect = higher value
In short: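 Growth of the mutant yeast strain after compound exposure, expressed as inhibition relative to vehicle-only controls.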

[13] = NCI Yeast Anticancer Drug Screen. Data for the sgs1 strain (AID 173);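 further: 0% = growth of vehicle-only control cultures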; details: S. cerevisiae sgs1 mutant, stronger effect = higher value
In short: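 Growth of a yeast strain bearing a defined genetic alteration is measured after compound treatment. Inhibition is expressed relative to vehicle-only controls.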

[14] = NCI Yeast Anticancer Drug Screen. Data for the mlh1 rad18 strain (AID 175); details: S. cerevisiae mlh1 rad18 strain growth inhibition, stronger effect = higher value
In short: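 Read-out is yeast growth inhibition, calculated against vehicle-only controls. The compound was applied to a strain engineered with DNA damage repair alterations.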

[15] = NCI Yeast Anticancer Drug Screen. Data for the rad18 strain (AID 177); details: S. cerevisiae rad18 mutant growth inhibition, stronger effect = higher value
In short: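 Growth of the mutant yeast strain after compound exposure, normalised to vehicle-only cultures.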

[16] = NCI Yeast Anticancer Drug Screen. Data for the rad52 strain (AID 147);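 further: 0% = growth of vehicle-treated control cultures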; details: S. cerevisiae rad52 mutant growth inhibition, stronger effect = higher value
In short: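 Compounds are applied to a genetically defined yeast strain lacking normal DNA damage repair, and inhibition of growth is expressed relative to cultures given vehicle only.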

[17] = at 5.0 µM (retest, dose inferred, filed as 0.5)
[18] = at 50.0 µM (retest, dose inferred, filed as 5.0)

Measured: growth inhibition

Nc1ccc2c(c1)C(=O)c1ccc(F)cc1-2
inactive: [1]; at 1.2 µM 1% | [1]; at 3.7 µM 2% | [1]; at 11.0 µM 9% | [1]; at 33.0 µM 14% | [1]; at 100.0 µM 16% | [2]; at 1.2 µM 13% | [2]; at 3.7 µM 28% | [2]; at 11.0 µM 46% | [2]; at 33.0 µM 59% | [2]; at 100.0 µM 60% | [3]; at 1.2 µM 2% | [3]; at 3.7 µM 9% | [3]; at 11.0 µM 15% | [3]; at 33.0 µM 24% | [3]; at 100.0 µM 19% | [4]; at 1.2 µM 16% | [4]; at 3.7 µM 36% | [4]; [17] 5% | [4]; at 11.0 µM 55% | [4]; at 33.0 µM 61% | [4]; at 100.0 µM 51% | [5]; at 1.2 µM 4% | [5]; at 3.7 µM 10% | [5]; [17] -2% | [5]; at 11.0 µM 11% | [5]; at 33.0 µM 13% | [5]; [18] 30% | [5]; at 50.0 µM 19.6% | [5]; at 100.0 µM 22% | [6]; at 1.2 µM 6% | [6]; at 3.7 µM 13% | [6]; at 11.0 µM 15% | [6]; at 33.0 µM 18% | [6]; at 100.0 µM 22% | [7]; [17] -6% | [7]; [18] 32% | [7]; at 50.0 µM 9.55% | [8]; at 1.2 µM 5% | [8]; at 3.7 µM 7% | [8]; at 11.0 µM 11% | [8]; at 33.0 µM 20% | [8]; at 100.0 µM 16% | [9]; [17] 5% | [9]; [18] 8% | [9]; at 50.0 µM 5.25% | [10]; at 1.2 µM 2% | [10]; at 3.7 µM 6% | [10]; [17] -13% | [10]; at 11.0 µM 12% | [10]; at 33.0 µM 12% | [10]; [18] 35% | [10]; at 50.0 µM 20% | [10]; at 100.0 µM 20% | [11]; at 1.2 µM 1% | [11]; at 3.7 µM 3% | [11]; at 11.0 µM 7% | [11]; at 33.0 µM 11% | [11]; at 100.0 µM 12% | [12]; at 1.2 µM 3% | [12]; at 3.7 µM 13% | [12]; at 11.0 µM 14% | [12]; at 33.0 µM 13% | [12]; at 100.0 µM 22% | [13]; at 1.2 µM -4% | [13]; at 3.7 µM -4% | [13]; at 11.0 µM 0% | [13]; at 33.0 µM 2% | [13]; at 100.0 µM 4% | [14]; [17] 15% | [14]; at 50.0 µM 33.2% | [15]; at 1.2 µM 0% | [15]; at 3.7 µM 6% | [15]; at 11.0 µM 26% | [15]; at 33.0 µM 35% | [15]; at 100.0 µM 14%
active: [4]; [18] 71% | [4]; at 50.0 µM 81.4% | [14]; [18] 78%

CCOc1ccc(NC(=O)C2=C(C)NC(C)=C(C(=O)Nc3ccc(OCC)cc3)C2c2cccc([N+](=O)[O-])c2)cc1
inactive: [1]; at 1.2 µM 1% | [1]; at 3.7 µM -3% | [1]; at 11.0 µM -5% | [1]; at 33.0 µM -28% | [2]; at 1.2 µM -1% | [2]; at 3.7 µM -1% | [2]; at 11.0 µM 1% | [2]; at 33.0 µM 3% | [2]; at 100.0 µM -4% | [3]; at 1.2 µM -1% | [3]; at 3.7 µM -2% | [3]; at 11.0 µM -3% | [3]; at 33.0 µM 30% | [4]; at 1.2 µM -3% | [4]; at 3.7 µM -1% | [4]; [17] -10% | [4]; at 11.0 µM -1% | [4]; at 33.0 µM 39% | [4]; at 50.0 µM 26.4% | [5]; at 1.2 µM -1% | [5]; at 3.7 µM -2% | [5]; [17] 0% | [5]; at 11.0 µM 1% | [5]; at 33.0 µM 36% | [5]; at 50.0 µM 34.6% | [6]; at 1.2 µM -2% | [6]; at 3.7 µM -2% | [6]; at 11.0 µM -1% | [6]; at 33.0 µM 9% | [7]; [17] -12% | [7]; [18] 29% | [7]; at 50.0 µM 27.1% | [8]; at 1.2 µM 0% | [8]; at 3.7 µM -2% | [8]; at 11.0 µM -7% | [8]; at 33.0 µM 4% | [9]; [17] -4% | [9]; at 50.0 µM 55.3% | [10]; at 1.2 µM -3% | [10]; at 3.7 µM -2% | [10]; [17] -8% | [10]; at 11.0 µM 1% | [10]; at 33.0 µM 54% | [10]; at 50.0 µM 41% | [11]; at 1.2 µM -3% | [11]; at 3.7 µM -2% | [11]; at 11.0 µM -2% | [11]; at 33.0 µM 22% | [12]; at 1.2 µM -2% | [12]; at 3.7 µM -1% | [12]; at 11.0 µM 1% | [12]; at 33.0 µM 25% | [13]; at 1.2 µM -2% | [13]; at 3.7 µM 0% | [13]; at 11.0 µM 4% | [13]; at 33.0 µM 44% | [14]; [17] -7% | [14]; at 50.0 µM 59.9% | [15]; at 1.2 µM -4% | [15]; at 3.7 µM -3% | [15]; at 11.0 µM 3% | [15]; at 33.0 µM 45%
active: [1]; at 100.0 µM 79% | [3]; at 100.0 µM 92% | [4]; [18] 84% | [4]; at 100.0 µM 79% | [5]; [18] 96% | [5]; at 100.0 µM 90% | [6]; at 100.0 µM 86% | [8]; at 100.0 µM 81% | [9]; [18] 90% | [10]; [18] 97% | [10]; at 100.0 µM 93% | [11]; at 100.0 µM 87% | [12]; at 100.0 µM 86% | [13]; at 100.0 µM 84% | [14]; [18] 95% | [15]; at 100.0 µM 83%

O=C(O)CCCC1CCCc2c1ccc1ccccc21 (stereo unspecified)
inactive: [16]; at 1.2 µM -2% | [16]; at 3.7 µM 1% | [16]; at 11.0 µM 11% | [2]; at 1.2 µM 3% | [2]; at 3.7 µM 8% | [2]; at 11.0 µM 29% | [2]; at 33.0 µM 59% | [4]; at 1.2 µM -2% | [4]; at 3.7 µM 0% | [4]; [17] 6% | [4]; at 11.0 µM 8% | [4]; at 33.0 µM 58% | [5]; at 1.2 µM -2% | [5]; at 3.7 µM -4% | [5]; [17] 10% | [5]; at 11.0 µM 4% | [5]; at 33.0 µM 47% | [6]; at 1.2 µM 3% | [6]; at 3.7 µM 7% | [6]; at 11.0 µM 13% | [6]; at 33.0 µM 51% | [8]; at 1.2 µM 1% | [8]; at 3.7 µM -4% | [8]; at 11.0 µM 13% | [9]; [17] 5% | [10]; at 1.2 µM -4% | [10]; at 3.7 µM -6% | [10]; [17] 2% | [10]; at 11.0 µM 6% | [10]; at 33.0 µM 61% | [12]; at 1.2 µM -3% | [12]; at 3.7 µM -1% | [12]; at 11.0 µM 4% | [12]; at 33.0 µM 60% | [13]; at 1.2 µM -1% | [13]; at 3.7 µM -2% | [13]; at 11.0 µM 6% | [13]; at 33.0 µM 64% | [14]; [17] 4% | [15]; at 1.2 µM -2% | [15]; at 3.7 µM -2% | [15]; at 11.0 µM 2% | [15]; at 33.0 µM 58%
active: [16]; at 33.0 µM 74% | [16]; at 100.0 µM 99% | [2]; at 100.0 µM 81% | [4]; [18] 89% | [4]; at 50.0 µM 88% | [4]; at 100.0 µM 99% | [5]; [18] 95% | [5]; at 50.0 µM 83.6% | [5]; at 100.0 µM 99% | [6]; at 100.0 µM 99% | [8]; at 33.0 µM 74% | [8]; at 100.0 µM 99% | [9]; [18] 96% | [9]; at 50.0 µM 90.2% | [10]; [18] 85% | [10]; at 50.0 µM 89% | [10]; at 100.0 µM 99% | [12]; at 100.0 µM 99% | [13]; at 100.0 µM 99% | [14]; [18] 91% | [14]; at 50.0 µM 91.2% | [15]; at 100.0 µM 98%

— PubChem BioAssay (NCI)
